# From PubChem BioAssay
# In the library only some 3.3% were active in any assay of this set; here they are far more common.
# Rpn11 inh: Rpn11 (human) deubiquitinase inhibition | human 26S proteasome, Ub4-pepOG fluorescence polarization; 20S core pre-blocked with epoxomicin | AID 588493 | 0.59% of 360,000 active | inhibition, % at 20 µM;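 active = inhibition at 20 µM, scaled to each plate's controls, above about 33%, limit read from the data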
# HNF4A DNA FP: change in binding of human HNF4 alpha to DNA | P41235 | HNF4a-FITC DNA binding, fluorescence polarization, 1 h | activity change, % at 10 µM | 0.3% of 360,000 active | AID 1224865; in the data active = activity change above about 30%, passing the limit was not always enough
# Target sequence (P41235 whole entry, looked up): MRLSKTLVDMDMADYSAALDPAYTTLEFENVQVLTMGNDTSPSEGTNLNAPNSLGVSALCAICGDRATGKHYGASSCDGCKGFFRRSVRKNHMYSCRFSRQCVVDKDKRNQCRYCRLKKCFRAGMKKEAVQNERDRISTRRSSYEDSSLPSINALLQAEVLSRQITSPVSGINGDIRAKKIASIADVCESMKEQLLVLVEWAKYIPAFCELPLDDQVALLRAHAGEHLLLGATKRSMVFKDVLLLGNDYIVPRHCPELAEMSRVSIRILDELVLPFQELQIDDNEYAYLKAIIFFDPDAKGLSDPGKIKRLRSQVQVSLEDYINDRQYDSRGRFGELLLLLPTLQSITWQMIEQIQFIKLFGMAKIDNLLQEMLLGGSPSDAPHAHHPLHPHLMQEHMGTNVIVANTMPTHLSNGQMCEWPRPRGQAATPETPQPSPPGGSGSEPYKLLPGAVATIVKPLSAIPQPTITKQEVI
# Fh CTSL1 inh: blocks F. hepatica cathepsin L1 in PFM18AAP counter-screen | recombinant F. hepatica cathepsin L1, Z-Leu-Arg-MCA fluorescence | AID 1906 | inhibition, % at 5.96 µM | 0.49% of 300,000 active;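 active = inhibition above the mean of all tested compounds plus 3 SD, set per screening campaign, cut at about 17% in these data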
# TPT1 inh: C. albicans TPT1 enzyme inhibition; AID 1962; inhibition, % at 5 µM; 0.81% of 300,000 active; recombinant caTPT1, FP RNA substrate dephosphorylation;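 active = inhibition above the mean of all tested compounds plus 3 SD, set per screening campaign, cut at about 24% in these data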
# PHOSPHO1 inh: blocks human PHOSPHO1 phosphatase activity. Q8TCT1. recombinant PHOSPHO1, absorbance phosphatase assay. inhibition, % at 13.3 µM. 1.1% of 290,000 active. AID 1565; in the data active = inhibition above about 60%
# NRP1-CendR mod: modulators of CendR peptide binding to human neuropilin-1 | FAM-RPARPAR peptide binding to NRP-1, fluorescence polarization | inhibition, % at 25 µM | 0.85% of 360,000 active;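 active = inhibition or corrected inhibition above about 18%, plus a signal ratio from 0.5 to 1.5, limit read from the data, passing the limit was not always enough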
# Hits are given with their value; - = inactive; . = no result given; ! = repeats disagree.
SMILES,Rpn11 inh,HNF4A DNA FP,Fh CTSL1 inh,TPT1 inh,PHOSPHO1 inh,NRP1-CendR mod
Cc1ccc(C2C(C#N)=C(N)SC(N)=C2C#N)cc1,.,-,.,.,-,-
NC(=O)C1=C[C@H](c2ccc(Br)cc2)C[C@H](OCc2ccc(CO)cc2)O1,-,-,-,-,-,26
CN1CCC(=NNC(=O)C(=O)Nc2ccc(F)cc2)CC1,-,-,-,-,-,-
NC(=O)c1ccc(N=Cc2c(O)ccc3ccccc23)cc1,-,-,-,-,.,-
CCc1ccc(NC(=O)N(CCCN2CCOCC2)C(C)c2cc3cccc(OC)c3o2)cc1 (centres undefined),-,-,-,-,-,37
O=C1OC(c2ccccc2)=NC12CC2c1ccc(Cl)cc1 (centres undefined),-,-,21,-,-,-
O=C(NCc1n[nH]c(=S)n1-c1ccc(F)cc1)c1ccc(S(=O)(=O)N2CCCC2)cc1,-,-,-,-,96,-
C=CCCC(=O)Nc1nc(C)c(-c2csc(Nc3ccccc3OC)n2)s1,-,-,-,-,76.8,-
CC1=Nc2ccccc2/C1=C\c1sc(Nc2ccc(C)cc2)nc1O,-,-,-,-,-,-
Cc1cc(NC(=O)c2cc(C(C)C)on2)no1,-,-,-,-,-,-
CCCC1(C(=O)OCC)NC(c2ccc(OC)cc2OC)C2C(=O)N(c3ccc4c(c3)OCCO4)C(=O)C21 (centres undefined),-,-,-,-,-,-
C=CCn1c(NC(=O)c2ccccc2Cl)c(C#N)c2nc3ccccc3nc21,-,64.1,-,-,-,-
COc1ccccc1Nc1nc(-c2sc(NC(=O)c3ccco3)nc2C)cs1,-,-,-,-,86.5,-
Cc1ccc2cc3c(N)c4c(C)ccc(C)c4nc3nc2c1,-,-,.,.,-,-
O=C(Nc1cc(S(=O)(=O)N2CCCC2)ccc1Cl)C1=COCCO1,-,-,-,-,-,-
COC(=O)c1nc(NNC(=O)c2ccccc2)sc1-c1ccccc1,-,-,-,-,.,-
CC1C/C(=N\NC(N)=S)c2cc(Cl)ccc2S1 (centres undefined),-,-,68,-,-,-
COc1cc(/C=C/C(=O)O)cc(S(=O)(=O)N2CCN(S(=O)(=O)c3ccc(Cl)cc3)CC2)c1OC,-,-,-,-,-,-
CCOCCCn1c(=NC(=O)c2cccs2)c(C#N)cc2c(=O)n3ccccc3nc21,-,-,-,-,-,-
CCOC(=O)c1ccc(NC(=O)COc2ccccc2CNC2CCCC2)cc1,-,-,-,-,-,-
C=CCn1c(-c2cccc(Cl)c2)n[nH]c1=S,-,-,-,-,97.5,-
Cc1ccc(-n2c(-c3nn(C)c(C)c3Cl)n[nH]c2=S)cc1,-,-,-,-,95.0,20.3
CCn1cc(C(=O)OCC(=O)NCc2ccccc2Cl)c(=O)c2ccc(C)nc21,-,-,16.7,-,-,-
CC1(C)C2CC=C(/C=N/NC(=O)c3ccc(O)cc3)C1C2 (centres undefined),-,-,-,-,-,-
COc1ccc(CN(CCC(c2ccccc2)c2ccc(OC(C)C)cc2)C(=O)CCl)cc1OC (centres undefined),-,-,36,-,-,-
SMILES,Rpn11 inh,HNF4A DNA FP,Fh CTSL1 inh,TPT1 inh,PHOSPHO1 inh,NRP1-CendR mod
CCOC(=O)N1CCC(NC(=O)c2sc3nc4n(c(=O)c3c2C)CCCC4)CC1,-,-,-,-,-,-
COc1ccc(CC(C)NCC(O)c2ccc(O)c(NC=O)c2)cc1 (centres undefined),-,.,.,.,.,-
CCOc1cc(S(=O)(=O)N2CCN(C(=O)c3ccco3)CC2)ccc1F,-,-,-,-,.,-
CCC1CCCN1Cn1cnc2c([nH]c3ccc(Cl)cc32)c1=O (centres undefined),-,-,18.7,-,-,-
Cc1[nH]c2c(Cl)cccc2c(=O)c1CN1CCCC1,-,-,-,-,-,20
CCCn1c(N)c(N(CCOC)C(=O)c2cccc(Cl)c2)c(=O)[nH]c1=O,-,-,-,-,-,-
O=C(NCCCO)/C(=C/c1ccc(-c2cccc([N+](=O)[O-])c2)o1)NC(=O)c1ccccc1,-,-,-,-,-,-
O=C(NCc1ccccc1Cl)c1cccc2c1C(=O)c1ccc(-c3ccc(OC(F)(F)F)cc3)cc1S2(=O)=O,-,-,.,.,.,-
Cn1c(=O)c2c(-c3ccccc3)n(-n3cnnc3)cc2n(C)c1=O,-,-,24.6,-,-,-
O=C1N/C(=C/c2cccn2-c2ccc(F)cc2)C(=O)N1Cc1ccccc1F,-,-,-,-,-,43
C=CCCC(=O)Nc1nc(C)c(-c2csc(Nc3ccc(Cl)cc3Cl)n2)s1,-,-,-,-,-,-
CCOC(=O)[C@@H]1[C@H]2COc3ccccc3[C@@H]2N2C(=O)N(c3ccc(Cl)cc3)C(=O)[C@]12C,-,-,-,-,-,30
CCc1cc(-c2n[nH]c(=S)n2CC)cs1,-,-,-,-,-,-
COc1cccc(C2=CC(c3ccccc3)n3nnnc3N2)c1 (centres undefined),-,-,-,-,-,-
CCOC(=O)N1CCN(C(=O)Nc2sc3nc4n(c(=O)c3c2C)CCC(C)CC4)CC1 (centres undefined),-,-,-,-,74,-
COc1ccc(/C=C/C(=O)Nc2cccc(F)c2)cc1S(=O)(=O)N1CCOCC1,-,-,-,-,-,23
COc1ccc(N/C=C\C(=O)c2ccc(C)cc2)cc1OC,.,-,-,-,-,-
O=C(CSc1c2c(nc3ccccc13)CCCC2)NCc1ccco1,-,-,-,-,-,-
FC(F)(F)c1cc(NC2CCCCC2)ccn1,-,-,-,-,.,-
COC(=O)CSC1=C(C#N)C(=O)NC(c2ccccc2)S1 (centres undefined),-,-,-,-,98,-
COCCn1c(SCC(=O)c2ccc3c(c2)OCCO3)nnc1C(C)C,-,-,18,-,-,-
CCCCCCCCCCCCCCCC[n+]1cccc(C(=O)N(CC)CC)c1,66!,-,-,-,-,-
O=C(O)c1ccc(N=Cc2c(O)ccc3ccccc23)cc1,-,-,-,-,-,-
COCCc1ccc(OC2(C)CCN(Cc3cccc(OC)c3OC)C2)cc1 (centres undefined),-,-,.,.,.,-
COc1cccc(CNc2nc3cc(-c4cccc(C(=O)NCCO)c4)sc3c(=O)n2C)c1,-,-,.,.,.,-
O=C1C(=Cc2cccs2)C(=O)c2ccccc21,-,-,-,-,-,-
CCCCCCCCCCCCCCC[C@@H](O)[C@@H](N)CO,-,121.2,.,.,.,-
